From PubChem BioAssay (Tox21)
Inconclusive results are not listed. Active and inactive are the calls of the source. Unless noted, the call rests on the fitted dose curve; in most records, active means well fitted curve in the direction sought with a large enough effect in the repeat runs; inconclusive means weak or mixed curves; inactive means no such curve, though single readings can be large; an effect the other way counts as inactive or inconclusive.

Assays:
[1] = qHTS assay for small molecule agonists of the p53 signaling pathway (AID 651631; calls by dose curve; further: nearly all actives have a fitted effect of over 15% in size; further: potency means the concentration at half of the fitted maximal effect)
Method in brief: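 We treat p53RE-bla HCT-116 cells with compounds for 16 h at 37 °C, add LiveBLAzer B/G FRET substrate for 2 h at room temperature, and measure fluorescence intensity.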

[2] = qHTS assay for small molecules that induce genotoxicity in human embryonic kidney cells expressing luciferase-tagged ATAD5 (AID 651632); further: nearly all actives have a fitted effect of over 15% in size
Method in brief: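 Luminescent reporter readout, HEK293T ATAD5-luc line: 16 hr drug exposure (37C, 5% CO2) followed by Amplite, 30 min RT.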

[3] = qHTS assay for small molecule agonists of the p53 signaling pathway - cell viability (AID 651633; calls by dose curve;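 further: p53RE-bla HCT reporter cells with a stable beta-lactamase p53 reporter; series mostly up to about 83 µM; nearly all actives have a fitted effect of over 30% in size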)
Method in brief: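 p53RE-bla cells, seeded at 4,000 per well and rested 5 h at 37 C/5% CO2, received compounds in DMSO for 16 h at 37 C. CellTiter-Glo was then added, and luminescence was read after 30 min at room temperature to gauge cytotoxicity.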

[4] = qHTS assay for small molecule disruptors of the mitochondrial membrane potential - cell viability (AID 720634; calls by dose curve;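 further: human HepG2 liver cancer cells; series mostly up to about 83 µM; nearly all actives have a fitted effect of over 20% in size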)
Method in brief: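 HepG2, 1 hr compound, 37 C. ATP luminescence via CellTiter-Glo, 30 min RT, same well as m-MPI.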

[5] = qHTS assay for small molecule disruptors of the mitochondrial membrane potential (AID 720635); further: potency means the concentration at half of the fitted maximal effect
Method in brief: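 HepG2 cells (2,000/well) attached overnight at 37C, then took compound for 1 hr at 37C, 5% CO2. Mito-MPS dye was added for 30 min; fluorescence was read at 490/535 nm (monomers) and 540/590 nm (aggregates).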

[6] = qHTS assay to test for compound auto fluorescence at 590 nm (red) in HepG2 cells (AID 720674)
Method in brief: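 Rose Bengal sodium served as the red fluorophore standard. HepG2 monolayers (overnight attachment, MEM with 10% FBS) were exposed to test compounds for 1 hr at 37 C and read at Ex 540/Em 590 nm.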

[7] = qHTS assay to test for compound auto fluorescence at 535 nm (green) in HepG2 cells (AID 720675)
[8] = qHTS assay to test for compound auto fluorescence at 590 nm (red) in HEK293 cells (AID 720679)
Method in brief: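 Plates of HEK293 cells (10% dialyzed FBS) are treated with 23 nL compound or DMSO vehicle after a 4-5 hr attachment period, incubated overnight at 37C, and read for red fluorescence at 540/590nm.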

[9] = qHTS assay to test for compound auto fluorescence at 535 nm (green) in HEK293 cells (AID 720680)
[10] = qHTS assay to test for compound auto fluorescence at 460 nm (blue) in HEK293 cell free culture (AID 720681)
Method in brief: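 Test compounds were pinned into cell-free culture medium (DMEM with 10% FBS) and fluorescence was read directly at Ex/Em 405/460 nm. Signals were expressed as fluorescence equivalents of triamterene, with DMSO vehicle as control.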

[11] = qHTS assay to test for compound auto fluorescence at 535 nm (green) in HEK293 cell free culture (AID 720682)
Method in brief: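 Green-channel intensity (Ex/Em 485/535 nm) was recorded from compound-treated wells containing only DMEM with 10% FBS. Fluorescein provided the equivalency standard.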

[12] = qHTS assay to test for compound auto fluorescence at 590 nm (red) in HEK293 cell free culture (AID 720683)
Method in brief: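 Tox21 10K library compounds were pinned into cell-free DMEM with 10% FBS and fluorescence was read at excitation 540 nm. Activity is expressed as Rose Bengal sodium equivalency.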

[13] = qHTS assay to test for compound auto fluorescence at 460 nm (blue) in HepG2 cell free culture (AID 720685)
Method in brief: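 Compound (23 nL) or DMSO pinned into cell-free MEM with 10% FBS; blue fluorescence read at 405/460 nm excitation/emission, expressed as auto-fluorescence equivalency to triamterene.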

[14] = qHTS assay to test for compound auto fluorescence at 535 nm (green) in HepG2 cell free culture (AID 720686)
[15] = qHTS assay to test for compound auto fluorescence at 460 nm (blue) in HepG2 cells (AID 720687)
Method in brief: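 Cells (2,000/well in MEM with 10% FBS) attached overnight at 37 C, then were exposed to compound or DMSO for 1 hr at 37 C, 5% CO2. Fluorescence read at Ex/Em 405/460 nm, expressed as triamterene-equivalent signal.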

[16] = target: Glucocorticoid receptor (Homo sapiens) (UniProt P04150); test: qHTS assay to identify small molecule agonists of the glucocorticoid receptor (GR) signaling pathway (AID 720691; active means well fitted activation curve with a large enough effect in the signal ratio in the repeat runs, not every such curve was filed as active; the % refers to the signal ratio; further: potency means the concentration at half of the fitted maximal effect)
Method in brief: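 qHTS in GR-bla HeLa cells: 4 h settling at 37 C/5% CO2, 18 h compound incubation at 37 C, 2 h LiveBLAzer B/G FRET substrate at room temperature, fluorescence intensity measured.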

[17] = qHTS assay to test for compound auto fluorescence at 460 nm (blue) in HEK293 cells (AID 720678)
Method in brief: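 After cell attachment (4-5 hr, 37C), compounds were pinned onto HEK293 monolayers in 10% dialyzed FBS medium. The blue channel (405/460 nm) was read following overnight culture. Equivalency was calculated against triamterene.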

[18] = qHTS assay for small molecules that induce genotoxicity in human embryonic kidney cells expressing luciferase-tagged ATAD5 - cell viability (AID 651634; calls by dose curve; further: nearly all actives have a fitted effect of over 25% in size)
Method in brief: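 Viability read: CellTiter-Fluor fluorescence, 30 min at 37C. Cells: HEK293T, luciferase-tagged ATAD5. Exposure: 15.5 hr, 37C, 5% CO2, compound or DMSO vehicle.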

[19] = qHTS assay to test for compound auto fluorescence at 590 nm (red) in HepG2 cell free culture (AID 720684)
Method in brief: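 Measured in medium alone (MEM containing 10% FBS) following pintool addition of compound; emission at 590 nm with 540 nm excitation, referenced to Rose Bengal sodium.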

[20] = target: Glucocorticoid receptor (Homo sapiens) (UniProt P04150); test: qHTS assay to identify small molecule antagonists of the glucocorticoid receptor (GR) signaling pathway (AID 720692; active means well fitted inhibition curve with a large enough effect in the signal ratio in the repeat runs, not every such curve was filed as active; the % refers to the signal ratio)
Method in brief: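 Inhibition of glucocorticoid signalling is measured in HeLa cells with a GRE-controlled beta-lactamase reporter; cells are co-treated with compound and 5 nM dexamethasone (final) for 18 h before FRET substrate readout.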
On the % scale 0 is the no-effect control and ±100 the full control effect.

Chain of Glucocorticoid receptor (Homo sapiens) (P04150 whole entry, looked up): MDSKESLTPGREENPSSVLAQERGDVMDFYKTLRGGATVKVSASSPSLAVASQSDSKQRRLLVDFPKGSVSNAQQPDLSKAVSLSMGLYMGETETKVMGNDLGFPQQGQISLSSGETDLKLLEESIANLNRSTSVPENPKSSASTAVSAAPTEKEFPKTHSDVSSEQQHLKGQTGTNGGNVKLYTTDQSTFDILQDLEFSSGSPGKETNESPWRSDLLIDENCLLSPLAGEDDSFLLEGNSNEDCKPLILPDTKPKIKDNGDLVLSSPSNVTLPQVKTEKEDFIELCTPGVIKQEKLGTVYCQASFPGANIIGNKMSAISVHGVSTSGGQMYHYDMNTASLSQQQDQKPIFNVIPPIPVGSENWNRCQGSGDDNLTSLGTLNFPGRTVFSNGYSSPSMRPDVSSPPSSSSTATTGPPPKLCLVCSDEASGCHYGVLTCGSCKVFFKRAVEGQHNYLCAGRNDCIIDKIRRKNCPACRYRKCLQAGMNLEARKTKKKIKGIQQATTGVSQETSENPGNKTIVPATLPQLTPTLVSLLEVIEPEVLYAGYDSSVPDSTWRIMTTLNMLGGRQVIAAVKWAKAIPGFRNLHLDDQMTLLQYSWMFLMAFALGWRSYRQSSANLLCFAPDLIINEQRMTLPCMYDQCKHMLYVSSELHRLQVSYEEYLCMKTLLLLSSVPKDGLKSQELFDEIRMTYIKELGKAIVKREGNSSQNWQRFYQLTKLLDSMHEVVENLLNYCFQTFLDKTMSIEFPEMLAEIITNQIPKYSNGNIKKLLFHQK

C=COCC1CCC(COC=C)CC1 (centres undefined)
inactive: Potency [1] | Potency [2] | Potency [3] | outcome [4] | Potency [5] | outcome [6] | outcome [7] | outcome [8] | outcome [9] | outcome [10] | outcome [11] | outcome [12] | outcome [13] | outcome [14] | outcome [15] | Potency [16]

COC(=O)Nc1ccc(Cl)c(Cl)c1
active: Potency [5] 60.8 µM
inactive: Potency [1] | Potency [2] | Potency [3] | outcome [6] | outcome [7] | outcome [17] | outcome [9] | outcome [10] | outcome [11] | outcome [12] | outcome [13] | outcome [14] | outcome [15] | Potency [16]

Nc1ccccn1
inactive: Potency [1] | Potency [3] | Potency [18] | outcome [4] | outcome [6] | outcome [7] | outcome [17] | outcome [8] | outcome [9] | outcome [10] | outcome [11] | outcome [12] | outcome [19] | outcome [13] | outcome [14] | Potency [16] | Potency [20]

CC(C)C1CCC(O)CC1 (centres undefined)
inactive: Potency [1] | Potency [2] | Potency [3] | outcome [6] | outcome [7] | outcome [17] | outcome [8] | outcome [9] | outcome [10] | outcome [11] | outcome [12] | outcome [19] | outcome [13] | outcome [14] | Potency [16] | Potency [20]

CC(C)CCCO
inactive: Potency [1] | Potency [2] | Potency [3] | outcome [4] | outcome [6] | outcome [7] | outcome [17] | outcome [8] | outcome [9] | outcome [10] | outcome [11] | outcome [12] | outcome [19] | outcome [13] | outcome [14] | outcome [15] | Potency [16] | Potency [20]

CN(C)C(=O)Oc1ccc[n+](C)c1
active: Potency [16] 26.8 µM
inactive: Potency [1] | Potency [2] | Potency [3] | outcome [4] | Potency [5] | outcome [6] | outcome [17] | outcome [8] | outcome [9] | outcome [10] | outcome [11] | outcome [12] | outcome [13] | outcome [14] | Potency [20]

c1ccc(Cc2ccccc2)cc1
inactive: Potency [1] | Potency [2] | Potency [3] | outcome [4] | outcome [6] | outcome [7] | outcome [17] | outcome [8] | outcome [9] | outcome [10] | outcome [11] | outcome [12] | outcome [19] | outcome [13] | outcome [14] | outcome [15] | Potency [16] | Potency [20]

Nc1ccn([C@@H]2O[C@H](CO)[C@@H](O)C2(F)F)c(=O)n1
active: Potency [1] 0.106 µM
inactive: Potency [2] | Potency [18] | outcome [4] | outcome [6] | outcome [7] | outcome [17] | outcome [8] | outcome [9] | outcome [10] | outcome [11] | outcome [12] | outcome [19] | outcome [13] | Potency [16]

CCN(CC#N)c1cccc(C)c1
inactive: Potency [1] | Potency [2] | Potency [3] | outcome [4] | outcome [6] | outcome [7] | outcome [17] | outcome [8] | outcome [9] | outcome [10] | outcome [11] | outcome [12] | outcome [13] | outcome [14] | outcome [15]

CCCc1ncc(C[n+]2ccccc2C)c(N)n1
inactive: Potency [1] | Potency [2] | Potency [3] | outcome [4] | fluorescence, relative to Rose Bengal [6] -0.079% [at 18.6 µM] | fluorescence, % of fluorescein control [7] 0.0061% [at 18.6 µM] | fluorescence, % of triamterene [17] -0.0062% [at 18.6 µM] | fluorescence, % of fluorescent control [8] 0.0217% [at 18.6 µM] | fluorescence, % of fluorescein [9] -0.083% [at 18.6 µM] | fluorescence, % of fluorescent control [10] -0.136% [at 18.6 µM] | activity change [11] -0.0094% [at 18.6 µM] | fluorescence, % of fluorescent control [12] 0.0061% [at 18.6 µM] | fluorescence, % of Rose Bengal [19] -0.0113% [at 18.6 µM] | fluorescence, % of fluorescent control [13] 0.0057% [at 18.6 µM] | fluorescence, % of fluorescein control [14] 0.0635% [at 18.6 µM] | fluorescence, % of fluorescent control [15] -0.0148% [at 18.6 µM] | Potency [16] | Potency [20]
